# Measurements published in the supplement of paper PMC10037445.
# Over roughly 2,900 compounds, “NF-kB SEAP reporter activity, fold change vs agonist alone” has its median near 0.99; the highest 2% begin near 2.6. The list comes from a sample in which the highest values are over-represented; it also holds similar structures and randomly drawn compounds.
# Key:
# RAW-Dual [1] = experiment: NF-kB SEAP reporter activity, fold change vs agonist alone; cytotoxicity flag (confluency mask): cytotoxic (confluency <70% of control); higher = enhanced NF-kB activity
# Outline: (§1)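 Library stock was pin-tooled at 50 nL into 384-well plates of RAW-Dual macrophages (50,000 cells/well, DMEM), followed 1 h later by a PRR agonist, and the cells were kept at 37 °C, 5% CO2. Supernatant collected after 20 hours was read for IRF by QuantiLuc luminescence and for NF-κB by QuantiBlue absorbance at 620 nm. Reporter activity is fold change over agonist-alone wells, and a well counted as cytotoxic when its IncuCyte confluency was below 70% of agonist controls in both mask sets.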
# RAW-Dual [2] = experiment: NF-kB SEAP reporter activity, fold change vs agonist alone; higher = enhanced NF-kB activity; conditions: library stock concentration (final ~1000-fold dilution): 10 mM
# Outline: as §1
# RAW-Dual [3] = experiment: NF-kB SEAP reporter activity, fold change vs agonist alone; cytotoxicity flag (confluency mask): not cytotoxic; higher = enhanced NF-kB activity
# Outline: as §1
# [4] = agonist: ODN 1826 (TLR9) 0.5 ug/mL
# [5] = agonist: Pam2CSK4 (TLR2/6) 0.1 ug/mL
# [6] = agonist: Pam3CSK4 (TLR2/1) 0.1 ug/mL
# [7] = cytotoxicity flag (confluency mask): cytotoxic (confluency <70% of control), agonist: Imiquimod (TLR7) […]
# [8] = cytotoxicity flag (confluency mask): cytotoxic (confluency <70% of control), agonist: MPLA (TLR4) […]
# [9] = cytotoxicity flag (confluency mask): not cytotoxic, agonist: Imiquimod (TLR7) […]
# [10] = cytotoxicity flag (confluency mask): not cytotoxic, agonist: MPLA (TLR4) […]
structure (smiles),measurement,setting,value
CC1(COc2ccc3c(c2)ncn3-c2ccc3cccc(N4CCC(N)CC4)c3n2)COC1 (library stock concentration (final ~1000-fold dilution): 10 mM),NF-kB SEAP reporter activity,RAW-Dual [1]; agonist: LPS (TLR4) 0.1 ug/mL,0.769
same,NF-kB SEAP reporter activity,RAW-Dual [1]; [4],1.59
same,NF-kB SEAP reporter activity,RAW-Dual [1]; [5],1.81
same,NF-kB SEAP reporter activity,RAW-Dual [1]; [6],1.6
CC1(COc2ccc3c(c2)ncn3-c2ccc3cccc(N4CCC(N)CC4)c3n2)COC1,NF-kB SEAP reporter activity,RAW-Dual [2]; [7],2.9
same,NF-kB SEAP reporter activity,RAW-Dual [2]; [8],1.43
COCCOc1ccc2c(c1)ncn2-c1ccc2cccc(N3CCC(N)CC3)c2n1 (library stock concentration (final ~1000-fold dilution): 10 mM),NF-kB SEAP reporter activity,RAW-Dual [1]; agonist: LPS (TLR4) 0.1 ug/mL,0.593
same,NF-kB SEAP reporter activity,RAW-Dual [1]; [4],0.758
same,NF-kB SEAP reporter activity,RAW-Dual [1]; [5],0.862
same,NF-kB SEAP reporter activity,RAW-Dual [1]; [6],1.32
OCc1ccccc1OC1OC(CO)C(O)C(O)C1O (stereo not given),NF-kB SEAP reporter activity,RAW-Dual [2]; [9],0.917
same,NF-kB SEAP reporter activity,RAW-Dual [2]; [10],1.04
OCc1ccccc1OC1OC(CO)C(O)C(O)C1O (stereo not given) (library stock concentration (final ~1000-fold dilution): 10 mM),NF-kB SEAP reporter activity,RAW-Dual [3]; agonist: LPS (TLR4) 0.1 ug/mL,0.986
same,NF-kB SEAP reporter activity,RAW-Dual [3]; [4],1.08
same,NF-kB SEAP reporter activity,RAW-Dual [3]; [5],1.11
same,NF-kB SEAP reporter activity,RAW-Dual [3]; [6],1.19
COc1cccc(-c2c(C)n(Cc3c(F)cccc3C(F)(F)F)c(=O)n(CC(NCCCC(=O)O)c3ccccc3)c2=O)c1F (stereo not given),NF-kB SEAP reporter activity,RAW-Dual [2]; [10],1.03
COc1cccc(-c2c(C)n(Cc3c(F)cccc3C(F)(F)F)c(=O)n(CC(NCCCC(=O)O)c3ccccc3)c2=O)c1F (stereo not given) (library stock concentration (final ~1000-fold dilution): 10 mM),NF-kB SEAP reporter activity,RAW-Dual [3]; agonist: LPS (TLR4) 0.1 ug/mL,1.32
same,NF-kB SEAP reporter activity,RAW-Dual [3]; [4],1.06
same,NF-kB SEAP reporter activity,RAW-Dual [3]; [5],0.866
same,NF-kB SEAP reporter activity,RAW-Dual [3]; [6],0.768
C=CC1(C)CC(OC(=O)CSCCN(CC)CC)C2(C)C(C)CCC3(CCC(=O)C32)C(C)C1O (stereo not given) (library stock concentration (final ~1000-fold dilution): 10 mM),NF-kB SEAP reporter activity,RAW-Dual [3]; agonist: LPS (TLR4) 0.1 ug/mL,1.56
same,NF-kB SEAP reporter activity,RAW-Dual [3]; [4],0.725
same,NF-kB SEAP reporter activity,RAW-Dual [3]; [5],1.11
same,NF-kB SEAP reporter activity,RAW-Dual [3]; [6],0.934
C=CC1(C)CC(OC(=O)CSCCN(CC)CC)C2(C)C(C)CCC3(CCC(=O)C32)C(C)C1O (stereo not given),NF-kB SEAP reporter activity,RAW-Dual [2]; [10],1.12
Nc1cccc2c1C(=O)N(C1CCC(=O)NC1=O)C2=O (stereo not given),NF-kB SEAP reporter activity,RAW-Dual [2]; [9],1.6
same,NF-kB SEAP reporter activity,RAW-Dual [2]; [10],1.07
Cc1sc2c(c1C)C(c1ccc(Cl)cc1)=N[C@@H](CC(=O)NCCCCCCCCNC(=O)COc1cccc3c1C(=O)N(C1CCC(=O)NC1=O)C3=O)c1nnc(C)n1-2 (stereo not given in full),NF-kB SEAP reporter activity,RAW-Dual [2]; [7],1.73
same,NF-kB SEAP reporter activity,RAW-Dual [2]; [8],2.44
Cc1sc2c(c1C)C(c1ccc(Cl)cc1)=N[C@@H](CC(=O)NCCCCCCCCNC(=O)COc1cccc3c1C(=O)N(C1CCC(=O)NC1=O)C3=O)c1nnc(C)n1-2 (stereo not given in full) (library stock concentration (final ~1000-fold dilution): 10 mM),NF-kB SEAP reporter activity,RAW-Dual [1]; agonist: LPS (TLR4) 0.1 ug/mL,3.73
same,NF-kB SEAP reporter activity,RAW-Dual [1]; [4],1.84
same,NF-kB SEAP reporter activity,RAW-Dual [1]; [5],1.74
same,NF-kB SEAP reporter activity,RAW-Dual [1]; [6],3
O=C1CCC(N2C(=O)c3ccccc3C2=O)C(=O)N1 (stereo not given),NF-kB SEAP reporter activity,RAW-Dual [2]; [9],0.926
same,NF-kB SEAP reporter activity,RAW-Dual [2]; [10],0.792
O=C1CCC(N2C(=O)c3ccccc3C2=O)C(=O)N1 (stereo not given) (library stock concentration (final ~1000-fold dilution): 10 mM),NF-kB SEAP reporter activity,RAW-Dual [3]; agonist: LPS (TLR4) 0.1 ug/mL,1.22
same,NF-kB SEAP reporter activity,RAW-Dual [3]; [4],1.01
same,NF-kB SEAP reporter activity,RAW-Dual [3]; [5],0.95
same,NF-kB SEAP reporter activity,RAW-Dual [3]; [6],1.17
Cc1sc2c(c1C)C(c1ccc(Cl)cc1)=NC(CC(=O)NCCCCNC(=O)COc1cccc3c1C(=O)N(C1CCC(=O)NC1=O)C3=O)c1nnc(C)n1-2 (stereo not given),NF-kB SEAP reporter activity,RAW-Dual [2]; [7],1.89
same,NF-kB SEAP reporter activity,RAW-Dual [2]; [8],2.59
Nc1cccc2c1C(=O)N(C1CCC(=O)NC1=O)C2=O (stereo not given) (library stock concentration (final ~1000-fold dilution): 10 mM),NF-kB SEAP reporter activity,RAW-Dual [3]; agonist: LPS (TLR4) 0.1 ug/mL,1.16
same,NF-kB SEAP reporter activity,RAW-Dual [3]; [4],1.17
same,NF-kB SEAP reporter activity,RAW-Dual [3]; [5],1.08
same,NF-kB SEAP reporter activity,RAW-Dual [3]; [6],1.35
Cc1sc2c(c1C)C(c1ccc(Cl)cc1)=NC(CC(=O)NCCCCNC(=O)COc1cccc3c1C(=O)N(C1CCC(=O)NC1=O)C3=O)c1nnc(C)n1-2 (stereo not given) (library stock concentration (final ~1000-fold dilution): 10 mM),NF-kB SEAP reporter activity,RAW-Dual [1]; agonist: LPS (TLR4) 0.1 ug/mL,7.56
same,NF-kB SEAP reporter activity,RAW-Dual [1]; [4],3.05
same,NF-kB SEAP reporter activity,RAW-Dual [1]; [5],1.99
same,NF-kB SEAP reporter activity,RAW-Dual [1]; [6],3.03
